Drawing on PubChem BioAssay (EPA / NIEHS), this text covers outcome and AC50 for 23 molecules.

A short description of experiment [1]: CEETOX_H295R_PROG: CeeTox H295R High-throughput Steroidogenesis Assay for Progesterone (PROG) (AID 2283442).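 For AC50: human H295R adrenal cells primed with 10 µM forskolin before dosing.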 To be noted: actives raise or lower the signal. The procedure, abridged:
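Measured analyte is progesterone secreted by H295R cells at 48 h of chemical treatment, following 10 uM forskolin priming. Quantitation used HPLC-MS/MS against a 7-point standard curve; cytotoxicity was checked by MTT absorbance.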

Read-out in experiment [2]: Tumor necrosis factor receptor superfamily member 6 (Homo sapiens) (UniProt P25445)
The experiment is described as follows: LTEA_HepaRG_FAS: Life Technologies and Expression Analysis (LTEA) Assay for Fas cell surface death receptor (FAS) using HepaRG (AID 2283447). As to conditions: mRNA level, 48 h; actives raise or lower the signal. The procedure, abridged: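 FAS transcript level was measured by TaqMan qRT-PCR against three housekeeping genes after 48 h chemical exposure. Cells were HepaRG, 0.5% DMSO vehicle, with a top concentration of 100 uM and half-log dilutions over eight points, in duplicate.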

Read-out in experiment [3]: Cyclin D2 (CCND2), CCND2 (gene 894)
The experiment in a line: LTEA_HepaRG_CCND2: Life Technologies and Expression Analysis (LTEA) Assay for Cyclin D2 (CCND2) using HepaRG (AID 2283449). As to conditions: mRNA level, 48 h; actives raise or lower the signal. The procedure, abridged: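 CCND2 transcript levels, quantified by qRT-PCR and normalised to three housekeeping genes, were fitted bidirectionally against 0.5% DMSO. HepaRG cultures were dosed 48 h in duplicate with an 8-point half-log series up to 100 uM.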

Read-out in experiment [4]: Cyclin Dependent Kinase Inhibitor 1A (CDKN1A), CDKN1A (gene 1026)
The experiment is described as follows: LTEA_HepaRG_CDKN1A: Life Technologies and Expression Analysis (LTEA) Assay for Cyclin Dependent Kinase Inhibitor 1A (CDKN1A) using HepaRG (AID 2283450). To be noted: mRNA level, 48 h; actives raise or lower the signal. In short, it runs like this: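 Gain or loss of CDKN1A transcript is scored by bidirectional fitting against 0.5% DMSO vehicle. Human HepaRG cultures receive chemicals for 48 h across an 8-point series peaking at 100 uM; expression comes from qRT-PCR.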

Read-out in experiment [5]: Cyclin D1 (CCND1), CCND1 (gene 595)
The experiment in a line: LTEA_HepaRG_CCND1: Life Technologies and Expression Analysis (LTEA) Assay for Cyclin D1 (CCND1) using HepaRG (AID 2283451).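 For AC50: differentiated human HepaRG liver cells in serum-free induction medium; TaqMan qRT-PCR transcript level normalised to ACTB GAPDH and POLR2A housekeeping genes.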 To be noted: mRNA level, 48 h; actives raise or lower the signal. The procedure, abridged: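 Expression change is measured by qRT-PCR in HepaRG cells after 48 h treatment across eight concentrations topping at 100 uM, with duplicate wells and DMSO (0.5%) serving as baseline for bidirectional fitting.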

Read-out in experiment [6]: catalase (CAT), CAT (gene 847)
The experiment in a line: LTEA_HepaRG_CAT: Life Technologies and Expression Analysis (LTEA) Assay for catalase (CAT) using HepaRG (AID 2283452).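 For AC50: TaqMan qRT-PCR signal normalized to ACTB GAPDH and POLR2A housekeeping genes.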 As to conditions: mRNA level, 48 h; actives raise or lower the signal. The procedure, abridged: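 Expression of CAT was quantified by TaqMan qRT-PCR with ACTB/GAPDH/POLR2A normalization after 48 h chemical exposure of HepaRG. Eight-point half-log series, top 100 uM, in 0.5% DMSO; gain or loss fitted against vehicle.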

Read-out in experiment [7]: flavin-containing dimethylaniline monooxygenases 3 (FMO3), FMO3 (gene 2328)
The experiment is described as follows: LTEA_HepaRG_FMO3: Life Technologies and Expression Analysis (LTEA) Assay for flavin-containing dimethylaniline monooxygenases 3 (FMO3) using HepaRG (AID 2283453).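 For AC50: differentiated human HepaRG liver cells in serum-free induction medium; FMO3 transcript by TaqMan qRT-PCR normalized to ACTB GAPDH and POLR2A.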 To be noted: mRNA level, 48 h; actives raise or lower the signal. The procedure, abridged:
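FMO3 transcript quantified by TaqMan qRT-PCR against three housekeeping genes after 48 h chemical exposure of HepaRG cells. Eight-point half-log series, top 100 uM, 0.5% DMSO vehicle; phenobarbital 1mM induction control; up- or down-regulation fitted.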

Experiment [8] can be described thus: CEETOX_H295R_ESTRADIOL: CeeTox H295R High-throughput Steroidogenesis Assay for Estradiol (AID 2283440).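 Note: estradiol secreted into medium quantified by LC-MS/MS after dansyl derivatisation.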 To be noted: actives raise or lower the signal. In short, it runs like this: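 Readout is estradiol in conditioned medium, quantified by reverse-phase HPLC-MS/MS against a 7-point standard curve. Cells: H295R, forskolin-stimulated, then dosed 48 h in 0.1% DMSO; activity fitted in both directions relative to DMSO.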

Experiment [9] is described as follows: CEETOX_H295R_ESTRONE: CeeTox H295R High-throughput Steroidogenesis Assay for Estrone (AID 2283441).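 For AC50: human adrenal H295R cells prestimulated with forskolin for two days.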 To be noted: actives raise or lower the signal. In short, it runs like this:
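Estrone secreted into medium quantified by LC-MS/MS after dansyl chloride derivatization, following 48 h chemical exposure (0.1% DMSO final) of forskolin-prestimulated (10 uM, 48 h) H295R cells; gain or loss fitted against DMSO; MTT viability in same wells.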

Read-out in experiment [10]: Fatty acid synthase (Homo sapiens) (UniProt P49327)
The experiment is described as follows: LTEA_HepaRG_FASN: Life Technologies and Expression Analysis (LTEA) Assay for Fatty Acid Synthase (FASN) using HepaRG (AID 2283448).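 For AC50: differentiated human HepaRG liver cells in serum-free induction medium.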 To be noted: mRNA level, 48 h; actives raise or lower the signal. In short, it runs like this: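 Cells were plated, cultured 48 h, switched to serum-free induction medium, then dosed in duplicate (max 100 uM, half-log dilutions, 0.5% DMSO) for 48 h. RNA was then isolated and FASN quantified by qRT-PCR.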

SMILES strings stand for the structures. Where “and” joins values, the source holds several entries; their conditions need not be identical. Equal values may be shown once. A structure can be active in one record and inactive in another. Calls of active or inactive are those of the source. Rule for the calls: active = hit-call score of the fitted dose curve at least 0.9, where 1 is the maximum; inactive = score below 0.9.

Fatty acid synthase (Homo sapiens), sequence (P49327 whole entry, looked up): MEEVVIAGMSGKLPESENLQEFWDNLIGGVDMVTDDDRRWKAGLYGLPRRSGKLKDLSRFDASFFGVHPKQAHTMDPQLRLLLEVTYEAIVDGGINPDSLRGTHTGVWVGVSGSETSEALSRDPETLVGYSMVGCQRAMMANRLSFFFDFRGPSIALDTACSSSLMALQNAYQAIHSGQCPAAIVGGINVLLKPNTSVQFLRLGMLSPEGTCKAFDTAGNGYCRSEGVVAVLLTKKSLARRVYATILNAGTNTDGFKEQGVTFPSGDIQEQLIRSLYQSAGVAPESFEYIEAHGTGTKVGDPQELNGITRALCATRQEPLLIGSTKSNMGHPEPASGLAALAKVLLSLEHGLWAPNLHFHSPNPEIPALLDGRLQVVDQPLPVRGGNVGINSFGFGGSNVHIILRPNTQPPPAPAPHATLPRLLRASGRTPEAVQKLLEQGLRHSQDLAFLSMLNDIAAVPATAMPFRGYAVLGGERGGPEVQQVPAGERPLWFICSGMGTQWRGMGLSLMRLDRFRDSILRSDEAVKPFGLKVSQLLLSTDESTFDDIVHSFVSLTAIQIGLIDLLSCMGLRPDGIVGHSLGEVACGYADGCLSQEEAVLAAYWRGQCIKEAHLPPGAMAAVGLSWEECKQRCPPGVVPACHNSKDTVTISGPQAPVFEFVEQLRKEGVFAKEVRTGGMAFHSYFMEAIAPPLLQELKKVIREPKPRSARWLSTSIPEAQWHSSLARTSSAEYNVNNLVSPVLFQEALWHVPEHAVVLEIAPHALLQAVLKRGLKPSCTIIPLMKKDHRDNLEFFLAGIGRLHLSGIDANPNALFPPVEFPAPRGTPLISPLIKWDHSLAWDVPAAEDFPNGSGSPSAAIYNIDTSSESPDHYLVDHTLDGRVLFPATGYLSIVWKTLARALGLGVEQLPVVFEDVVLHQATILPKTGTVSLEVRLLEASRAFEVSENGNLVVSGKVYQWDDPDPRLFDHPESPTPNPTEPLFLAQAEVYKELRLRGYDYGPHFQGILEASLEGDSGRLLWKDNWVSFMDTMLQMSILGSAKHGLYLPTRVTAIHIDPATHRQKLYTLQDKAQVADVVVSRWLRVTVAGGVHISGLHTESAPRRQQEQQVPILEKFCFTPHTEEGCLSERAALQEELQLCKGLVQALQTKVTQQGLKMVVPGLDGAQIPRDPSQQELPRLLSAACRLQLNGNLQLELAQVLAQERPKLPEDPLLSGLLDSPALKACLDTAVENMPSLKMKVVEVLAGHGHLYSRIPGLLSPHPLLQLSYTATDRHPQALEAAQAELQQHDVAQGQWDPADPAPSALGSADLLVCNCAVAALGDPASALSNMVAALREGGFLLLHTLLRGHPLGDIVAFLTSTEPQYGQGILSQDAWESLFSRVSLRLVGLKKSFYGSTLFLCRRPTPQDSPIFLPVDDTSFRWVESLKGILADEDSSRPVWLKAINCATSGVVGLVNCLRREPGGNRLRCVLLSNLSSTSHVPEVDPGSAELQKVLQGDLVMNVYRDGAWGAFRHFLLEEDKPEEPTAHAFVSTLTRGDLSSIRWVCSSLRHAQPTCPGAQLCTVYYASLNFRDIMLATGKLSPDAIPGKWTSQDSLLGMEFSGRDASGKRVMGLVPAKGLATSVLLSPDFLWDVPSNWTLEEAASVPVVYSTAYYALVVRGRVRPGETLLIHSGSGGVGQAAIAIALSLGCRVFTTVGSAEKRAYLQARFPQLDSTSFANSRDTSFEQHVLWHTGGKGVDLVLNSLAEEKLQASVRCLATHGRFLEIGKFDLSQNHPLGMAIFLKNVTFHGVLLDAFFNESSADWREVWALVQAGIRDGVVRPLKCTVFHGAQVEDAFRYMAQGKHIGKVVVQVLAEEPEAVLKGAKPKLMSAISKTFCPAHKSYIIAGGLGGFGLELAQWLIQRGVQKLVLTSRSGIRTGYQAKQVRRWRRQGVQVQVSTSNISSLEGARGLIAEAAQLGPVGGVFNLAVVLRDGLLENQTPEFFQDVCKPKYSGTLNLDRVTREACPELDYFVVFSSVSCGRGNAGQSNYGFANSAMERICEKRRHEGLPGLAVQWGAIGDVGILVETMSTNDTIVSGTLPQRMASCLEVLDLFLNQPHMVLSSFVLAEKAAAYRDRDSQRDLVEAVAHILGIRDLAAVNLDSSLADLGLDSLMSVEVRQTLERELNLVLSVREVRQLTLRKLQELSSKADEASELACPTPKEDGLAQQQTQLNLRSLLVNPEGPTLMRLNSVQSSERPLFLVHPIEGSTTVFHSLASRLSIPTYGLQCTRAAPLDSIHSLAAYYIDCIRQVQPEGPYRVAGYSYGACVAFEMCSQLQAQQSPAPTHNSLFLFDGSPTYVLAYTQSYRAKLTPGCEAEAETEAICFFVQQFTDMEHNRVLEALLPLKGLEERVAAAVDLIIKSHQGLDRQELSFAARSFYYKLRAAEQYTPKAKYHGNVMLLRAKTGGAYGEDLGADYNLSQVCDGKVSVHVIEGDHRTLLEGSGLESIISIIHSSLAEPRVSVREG

Take `CC(C)(C)[C@@H](O)[C@@H](Cc1ccc(Cl)cc1)n1cncn1`: the outcome in [1], in [2], in experiment [3], in experiment [4], in experiment [5] and in experiment [6] was inactive.
Turning to `CCNc1nc(N)nc(Cl)n1`, the result in experiment [1], in experiment [2], in [3], in experiment [4], in [5] and in experiment [6] was inactive. Besides, the call in experiment [7] was inactive.
Take `CC(C)(c1ccc(O)cc1)c1ccc(O)cc1`: the result in [8], in experiment [9], in experiment [1], in experiment [2], in experiment [3] and in [4] was inactive. The molecule was classed as inactive in [5] and in experiment [6].
Take `CCOC(=O)c1ccc(O)cc1`: the molecule was classed as inactive in [8], in experiment [9], in [2], in experiment [3], in experiment [4] and in experiment [5]. In experiment [6], the call was inactive. Moreover, the AC50 (commonly the concentration at which the activity in the assay is half-maximal) in experiment [1] was 36.5 µM (active).
With `CN(C)C(=O)Nc1ccc(Cl)c(Cl)c1`, the call in [1], in [2], in experiment [3], in experiment [4] and in experiment [6] was inactive. In experiment [5], the AC50 was 50 µM (active).
For `S=C(S)NCCNC(=S)S.[Mn+2].[S-]C([S-])=NCCN=C([S-])[S-].[Zn+2]`, the outcome in experiment [1], in experiment [2], in [3], in experiment [4] and in experiment [5] was inactive. Besides, the AC50 in experiment [2] is 1.63 µM (active); in experiment [10] it was 1.14 µM (active) and 714 nM (active) and 1.11 µM (active); in [4], 25 µM (active) and 3.66 µM (active); in [5], 0.187 µM (active); in experiment [6], 881 nM (active) and 1.09 µM (active) and 1.05 µM (active).
As for `C#CCOC(=O)[C@@H](C)Oc1ccc(Oc2ncc(Cl)cc2F)cc1`, the outcome in experiment [8], in experiment [9], in [2], in experiment [4], in experiment [5] and in [6] was inactive. For the same molecule, in experiment [1], the AC50 is 9.01 µM (active).
As for `C[C@]12C[C@H](O)[C@H]3[C@@H](CCC4=CC(=O)CC[C@@]43C)[C@@H]1CC[C@@H]2C(=O)CO`, the molecule was classed as inactive in experiment [9], in [2], in experiment [3], in experiment [4], in experiment [5] and in experiment [6].
Take `CCN(Cc1c(F)cccc1Cl)c1c([N+](=O)[O-])cc(C(F)(F)F)cc1[N+](=O)[O-]`: the call in [8], in [1], in experiment [2], in [3], in experiment [4] and in experiment [5] was inactive. Also, the molecule was classed as inactive in experiment [6]. In addition, the AC50 in experiment [9] is 13.7 µM (active).
With `CCCCC(CC)CN1C(=O)C2C3C=CC(C3)C2C1=O` (stereo not given), the call in experiment [8], in [9], in experiment [1], in [2], in experiment [3] and in [5] was inactive. Further, the figures for the AC50 in [10], in [4] and in experiment [6] were 34.6 µM (active), 77.1 µM (active) and 77.2 µM (active), respectively.
As for `CC1(C)C(C=C(Cl)Cl)C1C(=O)OCc1cccc(Oc2ccccc2)c1` (stereo not given), the AC50 in [1] is 11.5 µM (active). Also, the call in experiment [2], in [10], in experiment [3], in experiment [4], in experiment [5] and in experiment [6] was inactive.
With `C#C[C@]1(O)CC[C@H]2[C@@H]3CCC4=CC(=O)CC[C@@H]4[C@H]3CC[C@@]21CC`, the molecule was called inactive in experiment [1], in experiment [2], in experiment [3], in experiment [4], in experiment [5] and in experiment [6].
In the case of `C=CCOC(Cn1ccnc1)c1ccc(Cl)cc1Cl` (stereo not given), the AC50 in [1] is 0.296 µM (active); in [2] it was 68.9 µM (active); in experiment [4], 28.6 µM (active); in experiment [5], 90.5 µM (active); in [6], 33.5 µM (active); in [7], 35.3 µM (active). Further, the result in experiment [3] was inactive.
Take `CSC(=O)c1cccc2nnsc12`: the result in experiment [1], in experiment [2], in [3], in experiment [4], in [5] and in experiment [6] was inactive.
For `c1ccc2[nH]c(-c3cscn3)nc2c1`, the molecule was classed as inactive in [8], in experiment [9], in experiment [2], in experiment [3], in experiment [4] and in experiment [5]. Besides, the molecule was classed as inactive in [6] and in experiment [7]. Further, the AC50 in [1] was 59 µM (active).
Regarding `CCCCCOC(=O)COc1cc(N2C(=O)C3=C(CCCC3)C2=O)c(F)cc1Cl`, the call in experiment [8], in [9], in experiment [1], in experiment [2], in experiment [3] and in experiment [4] was inactive. Besides, the outcome in [5] and in [6] was inactive.
Consider `CCCCOCCOCCOCc1cc2c(cc1CCC)OCO2`, for which the molecule was classed as inactive in experiment [1], in experiment [2], in experiment [3], in experiment [4], in [5] and in experiment [6]. The outcome in [7] was inactive.
In the case of `O=C(Nc1ccc([N+](=O)[O-])cc1Cl)c1cc(Cl)ccc1O`, the molecule was called inactive in [8], in experiment [9], in experiment [1], in experiment [3] and in [4]. For the same molecule, the concentration at half-maximal activity (AC50) in experiment [2] was 3.08 µM (active); in experiment [5], 3.16 µM (active); in [6] it was 2.85 µM (active).
As for `CC(=O)S[C@@H]1CC2=CC(=O)CC[C@]2(C)[C@H]2CC[C@@]3(C)[C@@H](CC[C@@]34CCC(=O)O4)[C@H]12`, the result in experiment [8], in experiment [9], in experiment [1], in experiment [2], in experiment [3] and in [4] was inactive. Also, the molecule was classed as inactive in experiment [5]. Besides, the AC50 in [10] is 37.3 µM (active); in [6], 60.7 µM (active).
In the case of `Oc1ccc(C(c2ccc(O)cc2)C(Cl)(Cl)Cl)cc1`, the AC50 was 0.848 µM (active) in experiment [1], 88.8 µM (active) in experiment [10], 89.2 µM (active) in experiment [5] and 88.8 µM (active) in [6]. For the same molecule, the result in experiment [2], in experiment [3] and in experiment [4] was inactive.
For `CC(=O)[C@H]1CC[C@H]2[C@@H]3CCC4=CC(=O)CC[C@]4(C)[C@H]3CC[C@]12C`, the outcome in experiment [8], in [9], in experiment [3] and in [5] was inactive. Moreover, the AC50 in experiment [1] is 5 µM (active); in experiment [2] it was 60.6 µM (active); in [4] it was 16.8 µM (active); in experiment [6] it was 50 µM (active); in experiment [7], 34.1 µM (active).
For `c1ccc(Nc2ccccc2)cc1`, the call in experiment [1], in experiment [2], in experiment [4], in [5] and in experiment [6] was inactive.
In the case of `S=C([S-])NCCNC(=S)[S-].[Mn+2]`, the call in experiment [1], in [3] and in experiment [4] was inactive. In addition, the concentration at half-maximal activity (AC50) in experiment [2] is 5.41 µM (active); in experiment [10] it was 2.55 µM (active); in experiment [5], 0.485 µM (active); in experiment [6], 2.97 µM (active).
